Drawing on PubChem BioAssay (NCI), this text covers growth for eleven molecules.

Compounds without any hit were thinned out: in the full panel of roughly 83,000, 20% have a hit.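 Method: cells in 96-well plates; compound added at one concentration; 48 h incubation; percent growth measured; values under 10 scored active.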 Values without a mark were called inactive. Activity calls are given as the source filed them.

This assay concerns MDA-MB-468 breast. Put plainly: NCI-60 one-dose screen, 48 h (100 = growth as untreated, 0 = no growth, -100 = all killed). Conditions: 10 µM unless noted.
Regarding `CN(C)CCOc1ccc(-c2nc3ccc(-c4nc5ccc(N6CCN(C)CC6)cc5[nH]4)cc3[nH]2)cc1`, the growth was 40.2%.

On to `O=C(COc1ccc(/C=C2\C(=O)Nc3cc(Cl)ccc32)cc1)Nc1ccc(Cl)cc1`, for which the growth is 86.8%. As to `Cc1cc(N2CCCC2)nc(N(CCCNc2ccnc3cc(Cl)ccc23)Cc2ccc3c(c2)OCO3)n1`, the growth was -47.4% (active). With `CCOC(=O)c1cc(C(=O)c2cc(OC)c(OC)c(OC)c2)n2ccc(-c3ccncc3)cc12`, the growth is 99.1%. With `CC(=O)OC[C@]12CC[C@@H]([C@@H](C)C(N)=O)[C@@H]1[C@H]1CC[C@@H]3[C@@]4(C)CC[C@H](OC(C)=O)C(C)(C)[C@@H]4CC[C@@]3(C)[C@]1(C)CC2` the figure was -40.4% [100 µM] (active). Consider `C#CCNCCN1C(=O)c2ccc3c4c(ccc(c24)C1=O)C(=O)N(CCNCC#C)C3=O`, for which the growth is 17.1%.

With `Cc1cc(Nc2ccc(C)c(Cl)c2)n2nc(C(F)(F)F)nc2n1`, the growth was 36.5%.

On to `COC(=O)c1cc(Nc2ccc(O)c3c2C(=O)c2c([N+](=O)[O-])ccc(O)c2C3=O)cc(C(=O)OC)c1`, for which the growth is 71.9%.

In the case of `Cc1cc2c(cc1C)[n+](Cc1ccc3ccccc3c1)cn2Cc1ccc2ccccc2c1`, the growth was -76.4% (active). In the case of `COc1ccc(-c2nc(-c3cn(C)c4ncccc34)cs2)cc1`, the growth is -6.3% [100 µM] (active). For `C/C=C(/C)C(=O)O[C@@H]1CC(C)(C)CC2C34OC(=O)[C@@]21CC[C@@]3(C)[C@]1(C)CCC2C(C)(C)C(=O)CC[C@]2(C)C1C[C@@H]4O` (stereo partly specified), the growth was 13.1%.
